Consider 107 sequences from PubChem BioAssay AID1508600 (Functional Genomics Laboratory (NCATS/FGL), 2020).

The campaign covered roughly 53,000 sequences. About 3,700 (7%) were called active.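 Rule for the calls: active = gene knockdowns whose robust z-score for IL-1 alpha signal is at least 2 or at most -2, so actives lie on both sides; inactive = the rest.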 The full list was thinned out, with actives kept by preference.

This assay in a line: Components of the Cytosolic LPS Sensing Pathway: Gene Identification via Genome-wide siRNA Screen.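 Note: robust z of the log signal after scaling to non-targeting control siRNA wells of the plate.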 The following applies: RAW264.7 macrophages, IL-1a HTRF, actives lie on both sides, screened at 100 nM (by protocol), cells primed 5 h with Pam3CSK4 first. Put shortly: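 Mouse macrophage line RAW264.7 is transfected with siRNA (100 nM final), grown 48h, primed with TLR ligand Pam3CSK4 5 h and given intracellular LipidA 24 h. IL-1a in supernatant is read by HTRF and viability by luminescence.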
For orientation: TR-FRET usually uses a lanthanide donor and a delayed reading to cut background.
On to GCGGAAGCGUGAAUCCAAATT against Tigd3, for which the z-score is 3.13 (active).
Then GGACAGGUGAAGAUAAGUATT against Mug2, with -0.704 (inactive); and GGAGCUUGUGAACACCUUCTT against Nudc, with 0.718 (inactive).
Then GGCUCUGCUGGAUAUCAUGTT against Med24, with -1.08 (inactive); and GCUACUUGUUGAGACCCAATT against Esr1, with -0.616 (inactive); and GGAAGAGAGAUUCCUAUAGTT against Sec11a, with -2.03 (active).
GGCUUUCACGCUUUGACAATT against Ap1m2: the z-score is 0.209 (inactive).
Then GGUGAUGAAAGGGAAUGGCTT against Rnf25, with -2.53 (active); and GGAUUUUGCUGUUUUGGAATT against Dsc1, with 0.41 (inactive).
Then GGAGGGUAUUAGUGCACUGTT against Ptpn1, with -0.111 (inactive); and GGUCAGUCAACAUGAACUUTT against Acad9, with 0.0973 (inactive).
Then GGAGAAACUCUUCAGGCUUTT against Tceal8, with -2.19 (active).
Take GCACAUCGGCCUUAAGUCATT against Supt4a: the z-score is -0.833 (inactive).
Then GGCUUUUGACUUUACCCUATT against Acy3, with -1.3 (inactive); and CCUCUCAAGAAAUCGUGCATT against Trim47, with 0.978 (inactive).
With GGAGGUUUUCCACCACUUGTT against Efcc1, the z-score is -2.04 (active).
Take GGAAUGUGGUUUCCUGUUATT against Fscn3: the z-score is 0.502 (inactive).
For GGUGGUCUUUUCCCAGCAGTT against Msrb3, the z-score was 0.793 (inactive).
Then GGAUUAGACUGUCUUCAGCTT against Rnf144a, with -0.496 (inactive); and ACUCAGUCAUUAAAGAGUGTT against G430095P16Rik, with 0.447 (inactive); and GGGACACCUUCCGUAACUATT against Gcdh, with -0.832 (inactive).
As to GGCCUUCAAGUGCAUGAUGTT against Yaf2, the z-score is -1.65 (inactive).
Then GGAGUUCCAGCAGCUCUAUTT against Vsnl1, with 0.741 (inactive); and CCGAGUCUUGAACUAGGCATT against Six2, with -2.01 (active); and CCGUAAGAAGGAAAACGCATT against Kcnd1, with -0.506 (inactive).
With CGGCAAGCCCAAAAAGGUCTT against Dlx3, the z-score was -2.34 (active).
Then CCUUCAGACUGUCAACAAUTT against Chrm2, with -0.386 (inactive); and GGUUCAUCCAACUUUCAAGTT against Stac3, with 0.587 (inactive); and GGACCAUACAUAUUCAAAATT against Aph1b, with 0.0294 (inactive).
With GGCAAAGAUCUUAUGGAGATT against Csf3r, the z-score is 0.0079 (inactive).
Then GCAUUACACUUAACUGACGTT against Zfp652, with -1.28 (inactive); and GGCCAAAGCUGAUAUGACATT against Ankef1, with 2.23 (active); and CCCACAUAAAUAAGUUGGUTT against Olfr996, with -1.02 (inactive).
Then “GGCACACACUGAUUUUUUUTT against Cops2”, with 0.0987 (inactive).
Then CGGCUUGGACAGAUUUAUCTT against Rer1, with 0.0516 (inactive); and CCUUACCACAUCCUUGUCGTT against Fcf1, with -1.33 (inactive); and GAUUGGCUUCAAUCUAGUCTT against Olfr713, with 0.701 (inactive).
With CGACUUUUCUCAUUAUGAGTT against Ythdf1, the z-score was -2.58 (active).
Then CCAUCUACAAGUGUCCUUATT against Zfp276, with -0.632 (inactive).
Then GGUAGGAUGAGUUGAAGAGTT against AF366264, with 0.0631 (inactive); and GGAGUCUCUGAAGAAAACATT against Hus1, with -0.596 (inactive).
On to GGGAAAUUGUGUAGCAGCUTT against Slc25a29, for which the z-score is -2.76 (active).
Then GGGCUUUCCUCAAGGUAGUTT against Olfr62, with -1.39 (inactive); and GUAAUUCACAGCCUCUCCGTT against Pitx3, with 1.03 (inactive); and GCACGGUCAAGUUUUGAUUTT against Prkaa2, with -0.792 (inactive).
Then GCAUUGUCGUGUCUUCUCUTT against Tti1, with -2.13 (active).
Then GCAAACUCCAGCUCAACGATT against Galnt4, with -1.19 (inactive); and CGUGACUAUUCUGAUAAGUTT against Arl15, with 0.134 (inactive); and GCACUGUUCGUUUUUGUUUTT against Astn1, with 0.275 (inactive).
GCAUCUUAACACAUGUAAATT against Zfp369: the z-score was -0.834 (inactive).
Then GGCAGAGGAAAUCAUGAAGTT against Clpp, with -1.05 (inactive).
Then GGUGCAAUCGUGUUGAGCUTT against Dap3, with 1.06 (inactive); and GCUAUUUUCGUCACUUUCUTT against Tssk1, with 0.494 (inactive); and GGGUCCUCUUUAAAAGGCUTT against Smc6, with -1.1 (inactive).
Then GCCAAUUGGACCUUAGAAATT against Nup107, with -2.58 (active); and GGCAGCUGUUAUGCUUUUCTT against Cd302, with 0.822 (inactive); and GGAACUUGUUUCAUAUCGUTT against Scfd1, with 0.839 (inactive).
Consider GGAUUUGGCAACAGACUUUTT against Ryr2, for which the z-score is -0.391 (inactive).
Take GGAUCACUGACUUUGAAUUTT against Mob2: the z-score is -0.654 (inactive).
Turning to “GGUAAGCUCCAAUUAUGCCTT against Ubr3”, the z-score was 0.0463 (inactive).
Then GCACUAGCAGACUAGGUGATT against Zbtb26, with -2.07 (active).
Then GGCGAGAGAGAUGAGUAAATT against Smim3, with -1.63 (inactive); and GGCCUAUCUUCUUUACAUATT against Ctbs, with 0.348 (inactive); and GAGGGCCAUCUCUGACAUGTT against Avp, with 0.369 (inactive).
Then GGAGAUCCGGAAUUUUUAATT against Per2, with -0.0639 (inactive); and GCGGUUCCAAGAUUGUUGUTT against Armc8, with 0.109 (inactive); and GGAGAUCGAUAUUCGACUATT against 4933434E20Rik, with -2.48 (active).
Turning to GGCUCUGUUUAUCCUGGAGTT against Pcdha7, the z-score was -0.0385 (inactive).
Then GGAAAUGGAGAAAUAUGCATT against Plod3, with -0.167 (inactive).
Then GCCAGAGUGUCGAAUAUCATT against Dll4, with -0.417 (inactive); and GCAUCUCACUUUUGACCUATT against Retreg2, with 0.928 (inactive); and GGAUGCUCAUGCUAAGCAGTT against Krt7, with 0.547 (inactive).
Consider CCAAGAAAUUGCACUGGGATT against A130050O07Rik, for which the z-score is 0.781 (inactive).
On to GGCGGCACAAAUUGUUUUUTT against Gimap9, for which the z-score is -2.03 (active).
Then GGAACUAUAUACGAUGAUGTT against Usp8, with -0.316 (inactive); and GGAACACACAGAGGUUUAUTT against Hacd1, with 1.87 (inactive); and GGAAAAGUAUUGGUAGACGTT against Steap4, with -1.73 (inactive).
Then GGUUCAGAUCCCUAAAAUATT against Ago4, with -0.557 (inactive).
Then CGAAAGGUCAAAUUAACAGTT against Serpinb5, with 1.23 (inactive); and GGGACUUGAGUAGCUGACUTT against Sgta, with -1.49 (inactive); and CCAGUGUAGAGCACAAAUCTT against Ahr, with 2.51 (active).
Regarding GCUCUCAUCAGACUUCGAGTT against Zfp202, the z-score was 0.0887 (inactive).
Then GCACAUUUGGACAACCAAUTT against AU018091, with -0.973 (inactive); and GCUGUGAAUUCCAAAUGCGTT against Myh4, with 3.33 (active).
Then GGCACUGUGGUGUAAAUCCTT against Nnt, with -1.53 (inactive); and CCUGAUCCCAUGUAAAACATT against Sspn, with -0.35 (inactive).
Then GGCUUGAACACAAGAAAGCTT against Golim4, with -0.778 (inactive); and GCACUGAGCUUGACAAAGATT against Upp2, with -0.174 (inactive).
With GCCAAUCUGGUGAUACUUCTT against Vmn1r71, the z-score is -1.64 (inactive).
Then CCAUAAGUUUGAAGAAUCCTT against Glg1, with 1.45 (inactive); and GCUAGAGACGAGAAGAUGATT against Ano10, with -2.47 (active); and GCCGGAUGGCACAUUCGUATT against Cda, with -0.281 (inactive).
Then “CAAAAAUAUCUACAGAGUCTT against Olfr494”, with 0.207 (inactive).
Then GGAGUCUUCUCAAUUUGACTT against Olfr1105, with -0.617 (inactive); and GGAAGACAAUGGUGUGAAATT against Pgm3, with -0.74 (inactive).
GGAGCUGAAUCAUUAUCUGTT against Rabep1: the z-score is -0.0512 (inactive).
For GGAGAUCCUUAAGCUGUUGTT against Aen, the z-score is -2.37 (active).
Then GGUCAAGAGUGCCCUAAAATT against Olfr398, with -1.63 (inactive).
Then GGACAAAGAGAAUGAUGGATT against Cdc25b, with -1.68 (inactive).
Consider GGUACCAGACCUCAUAGUUTT against Cep95, for which the z-score was 2.16 (active).
Then GGGCUAUUGCAUCUUUUAATT against Olfr711, with -0.0884 (inactive); and GGCAAUCAGCAUACCAACUTT against Thbs2, with -1.87 (inactive).
For GCUCUAGGCCAGAUGUUACTT against Slc13a3, the z-score was -0.476 (inactive).
Then “GAAGGAAGAAUAUUGGCCCTT against Il17rd”, with -1.88 (inactive).
Then CGAGGUGCUAAUCUGGCCUTT against Dctpp1, with 0.241 (inactive); and GGCUGUUUUCUAUCCUAGGTT against Cd207, with -2.82 (active).
Then CCAGUCCAUUGAAUAGUUCTT against Papola, with 0.329 (inactive).
